# D2 ag-1 – HTS Assay for Allosteric Agonists of the Human D2 Dopamine Receptor: Primary Screen for Agonists; D(2) dopamine receptor (Homo sapiens), P14416; AID 485358, 2010; activation, % at 2 µM; HEK293 T-REx D2 cells, calcium flux agonist mode; actives 0.53% (n = 340,000);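 active = activation over 3 SD above normal in the single-dose calcium agonist read, cut at about 30% in these data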
# Target sequence (P14416 whole entry, looked up): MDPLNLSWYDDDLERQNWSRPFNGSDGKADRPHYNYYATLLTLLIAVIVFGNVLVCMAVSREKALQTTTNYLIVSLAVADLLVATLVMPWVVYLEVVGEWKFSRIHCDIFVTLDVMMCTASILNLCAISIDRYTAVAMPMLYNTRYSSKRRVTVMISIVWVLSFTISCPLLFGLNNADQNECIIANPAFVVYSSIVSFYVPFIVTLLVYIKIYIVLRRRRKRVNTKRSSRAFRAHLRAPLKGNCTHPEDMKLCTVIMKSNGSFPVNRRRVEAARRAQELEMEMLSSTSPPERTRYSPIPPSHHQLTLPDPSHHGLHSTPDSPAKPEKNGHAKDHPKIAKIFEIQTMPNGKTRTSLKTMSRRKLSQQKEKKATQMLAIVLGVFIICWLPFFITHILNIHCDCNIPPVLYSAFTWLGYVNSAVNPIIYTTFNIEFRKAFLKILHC
#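 Tetracycline-induced HEK293 Trex cells with D2 receptor force-coupled to calcium signaling, plated overnight at 30 C and loaded with no-wash calcium dye. Calcium flux read kinetically for 180 s after compound addition; responses flag agonists.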
# D2 ag-2 – Beta-Arrestin HTS for Positive Allosteric Modulators of the Human D2 Dopamine Receptor: Agonists. D(2) dopamine receptor (Homo sapiens), P14416. DiscoveRx PathHunter D2 beta-arrestin, luminescence, 90 min; 100% = 57 uM dopamine signal. activation, % (no concentration beside the values). actives 0.084% (n = 360,000). AID 624465, 2012; in the data active = activation above about 40%; inconclusive = between about 15% and that limit
#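 DiscoveRx PathHunter D2 beta-arrestin cells (2,100/well) attached overnight, then compound-stimulated 90 min at 37 C in HBSS/10 mM HEPES/0.1% Tween-20 buffer; beta-galactosidase complementation read by luminescence after 1 h at ambient temperature. Dopamine 57 uM final (EC100) as control.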
# D2 PAM-1 – HTS Assay for Positive Allosteric Modulators of the Human D2 Dopamine Receptor: Primary Screen for Potentiators | D(2) dopamine receptor (Homo sapiens), P14416 | HEK293 T-REx D2, calcium flux, EC20 dopamine potentiation | potentiation, % at 10 µM | actives 0.34% (n = 340,000);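 active = potentiation over 3 SD above the plate norm, cut at about 30% in these data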
#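 Potentiation of an EC20 dopamine calcium response measured kinetically over 180 s, after a preceding 180 s compound-only read flagging agonists. Cells: inducible Hek293 Trex D2 line, 4000/well, cultured overnight at 30 C before dye loading.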
# D2 antag – HTS Assay for Allosteric Antagonists of the Human D2 Dopamine Receptor: Primary Screen for Antagonists; D(2) dopamine receptor (Homo sapiens), P14416; HEK293 TREx D2 cells, calcium flux, dopamine EC80; inhibition, % at 10 µM; actives 2% (n = 340,000); AID 485344, 2010; in the data active = inhibition above about 30%; inactive = below that, where a call was filed
#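 HEK293 T-REx D2 cells, tet-induced, calcium dye no-wash. Cpd pintool add, 180 s kinetic, then EC80 DA, 180 s kinetic. Ca flux read.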
# D2 PAM-2 – Beta-Arrestin HTS for Positive Allosteric Modulators of the Human D2 Dopamine Receptor: Potentiators; actives 0.23% (n = 360,000); potentiation, % (concentration not given with the values); DiscoveRx D2 beta-arrestin cells, luminescence, 90 min; 100% = 57 uM dopamine signal; in the data active = potentiation above about 50%; inconclusive = mostly about 30% to 49%
#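 D2 cells co-treated with compound plus 50 nM dopamine (EC20) for 90 min at 37 deg C to detect potentiation. Beta-arrestin recruitment was read as enzyme-fragment luminescence after 1 h at ambient temperature. Full response was set by 57 uM dopamine.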
# A number is an active result; – = inactive; ? = inconclusive; · = not tested or not shown; ! = not confirmed by another sample. The list is not random: actives were taken first. Their share in the collection is about 2.4%.
SMILES,D2 ag-1,D2 ag-2,D2 PAM-1,D2 antag,D2 PAM-2
N#Cc1cccc(Oc2ccc(S(=O)(=O)N3CCCC3)cn2)c1,–,–,–,35,–
Cc1ccccc1-n1cc(CNCc2c(C(=O)N(C)C)nc3ccc(Cl)cn23)cn1,–,–,–,–,–
Cc1ccc(O)c(C(=O)c2cnc3c(c2)c(C)nn3C)c1,–,–,–,–,–
CCC(=O)N1CCCc2cc(S(=O)(=O)N3CCN(c4ncccn4)CC3)ccc21,–,–,–,31,–
Cc1ccc(-c2n[nH]c3c2C(c2cccs2)N(c2ccc(Cl)cc2)C3=O)cc1 (stereo not drawn),–,·,–,·,·
Cc1ccc(NC(=O)CN2CCCCCC2)cc1Br,–,–,–,41.5,–
O=C(Cc1ccc([N+](=O)[O-])cc1)Nc1ccc(Cl)cc1,–,–,–,–,–
Cc1cc(=O)n(CCO)c(O)c1C#N,–,–,–,–,52
Nc1c(C(=O)C2CC2)sc2nc(-c3cccs3)cc(C(F)(F)F)c12,36,–,–,–,–
CC(=O)N1CCCc2cc(S(=O)(=O)N3CCCC(C(=O)Nc4cccc(Cl)c4C)C3)ccc21 (stereo not drawn),–,·,–,·,·
COc1ccc(OC)c(CCNC(=O)CN2C(=O)CC(C)(C)S(=O)(=O)c3ccccc32)c1,–,–,34,–,–
Cc1ccc(Cl)cc1NC(=O)c1cc2c(=O)n3cccc(C)c3nc2n1C,–,·,–,·,·
O=C1NC(c2ccc(-c3ccccc3[N+](=O)[O-])o2)C(C(=O)c2ccc(F)cc2)C(O)(C(F)(F)F)N1 (stereo not drawn),–,?,–,–,58
O=c1c2ccccc2nnn1CSc1ccc2c(c1)OCCO2,–,–,43,–,–
Cc1ccc2c(=O)c(C(=O)c3ccc(F)cc3)cn(CC(=O)NCc3ccco3)c2n1,–,–,–,33,–
O=C(NCCC1=CCCCC1)C1CCN(c2nnc(-n3cccc3)s2)CC1,–,–,–,48,–
O=C(N1CCOCC1)N1CCN(Cc2ccccc2)CC1,–,–,–,–,–
CCN(CC)CCOc1nnc(-c2ccc(OC)cc2)c2ccccc12,–,–,–,–,–
O=C(CSc1nnc(-c2ccccc2)c(-c2ccccc2)n1)N1CCc2ccccc21,–,–,–,69,–
Cc1ccccc1Cn1cc(S(=O)(=O)c2ccc(F)cc2)c(=O)c2cc3c(cc21)OCO3,–,·,–,·,·
CC1=C(C(=O)Nc2ccccc2)C(c2ccc[nH]2)n2ncnc2N1 (stereo not drawn),–,·,–,·,·
CCCCNc1sc(S(=O)(=O)CC)nc1S(=O)(=O)c1ccc(C)cc1,–,·,–,·,·
O=C(NC1CC1)C1CCN(C2CCN(C(=O)Cc3ccc(F)cc3)CC2)CC1,–,–,–,34.4,–
COc1cccc(/C=N/Nc2ccc(C(=O)O)cc2)c1O,–,–,–,–,79
CCOCc1cc(=O)[nH]c(SC)n1,–,–,–,30,–
SMILES,D2 ag-1,D2 ag-2,D2 PAM-1,D2 antag,D2 PAM-2
O=C(CCc1nnc2n(Cc3ccccc3Cl)c(=O)c3ccccc3n12)NCCCN1CCOCC1,–,–,–,–,–
COCCNC(=O)/C(C#N)=C/c1ccc(N2CCOCC2)o1,–,–,–,–,–
CCCCNC(=O)CCCn1c(=O)c2ccccc2n(Cc2ccccc2C)c1=O,–,·,–,·,·
COC(=O)c1ccccc1NC(=O)c1cnn2c(C(F)F)cc(C3CC3)nc12,–,–,32.7,–,–
CC1(C(=O)NNC(=O)c2cccc([N+](=O)[O-])c2)CC1(Br)Br (stereo not drawn),–,–,–,–,–
O=S1(=O)CCOC[C@H](CC2CCCCC2)N1Cc1cccc(Cl)c1,–,–,–,–,–
COc1ccc(C(=S)N2CCCC2)cc1,–,–,42.8,–,–
CCC(C)C(NC(=O)C1CCC(=O)N1C(=O)OCc1ccccc1)C(=O)NC(Cc1ccccc1)C(N)=O (stereo not drawn),–,–,·,–,–
O=C(Nc1ccccc1C(=O)NC1CC1)c1ccc([N+](=O)[O-])o1,–,?,–,–,59
CCCCCOc1ccccc1Cn1c(=O)oc2ccc(C)cc21,–,·,–,·,·
Nc1nnc(CC(=O)N/N=C/c2cccc(OCCOc3ccccc3)c2)s1,–,–,–,31,–
CC(=O)c1ccc(NC(=O)C2(c3ccccc3)CCOCC2)cc1,–,–,–,–,–
COc1ccc(CNC(=O)c2ccc(N3CCCC3)c(NC(=O)NCc3ccc(F)cc3)c2)cc1,–,·,–,·,·
COc1ccc(C(=O)O/N=C(\N)c2ccncc2)cc1OC,–,?,–,–,85
Cc1ccc(N2CC(C(=O)Nc3ccccc3OC(F)F)CC2=O)cc1 (stereo not drawn),–,–,–,–,–
CC1CCCC(C)N1C(=O)CN1C(=O)C(C)(C)Oc2ccc(C(=O)NC3CCCC3)cc21 (stereo not drawn),–,–,–,33,–
COc1ccc(NC(=O)/C(Cl)=C(/Cl)S(=O)Cc2ccccc2)cn1 (stereo not drawn),–,–,–,32,–
O=C(NCCOc1ccccc1)c1ccc2c(c1)S(=O)(=O)c1cc(Cl)ccc1C2=O,·,–,·,·,73
Oc1ccc(C(=S)N2CCCCCC2)cc1,–,–,–,37.0,–
CCOc1ccc(NC(=O)CCc2nnc3n(C)c(=O)c4sccc4n23)cc1,–,·,–,·,·
COc1ccc(OC)c(CCNC(=O)c2nn(C)c3c2CSc2ccccc2-3)c1,–,·,–,·,·
O=C(NC1CCCC1)c1cccc2c1C(=O)c1ccc(N3CCCCC3)cc1S2(=O)=O,–,–,36.6,–,–
CCN(c1ccccc1C)S(=O)(=O)c1cc2c3c(c1)CCC(=O)N3CCC2,–,–,41,–,–
CC(C)[C@@H](C(=O)OCC(=O)Nc1ccc2c(c1)OCO2)N1C(=O)c2ccccc2C1=O,–,–,–,46.3,–
CN(C)CCN(Cc1ccco1)C(=O)c1cc2c(s1)-c1ccccc1OC2,–,·,–,·,·
CCCCc1nnc(SCC(=O)Nc2nccs2)n1C,–,–,–,–,–
O=C(NC1CCN(Cc2ccccc2)CC1)C1COc2ccccc2O1 (stereo not drawn),–,–,–,34,–
COc1ccc(C2=NN(C(=O)CSc3ncccn3)C(c3ccc(OC)cc3)C2)cc1 (stereo not drawn),–,–,–,–,–
Cc1cc(OCCN2CCN(S(=O)(=O)c3ccccc3F)CC2)ccc1C(C)C,–,–,66,–,–
